# In PubChem BioAssay (EPA / NIEHS):
# The source made the active and inactive calls. How the source made its calls: active means hit-call score of the fitted dose curve at least 0.9, where 1 is the maximum; inactive means score below 0.9.
# Columns and labels:
# [1] = read-out: Cyclin D2 (CCND2), CCND2 (gene 894); assay: LTEA_HepaRG_CCND2: Life Technologies and Expression Analysis (LTEA) Assay for Cyclin D2 (CCND2) using HepaRG (AID 2283449); details: mRNA level, 48 h; actives raise or lower the signal
# Summary of the method: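 Read-out is CCND2 mRNA level measured by qRT-PCR in human HepaRG liver cells and normalised to three housekeeping genes. Chemicals were applied for 48 h at up to 100 uM, with gain or loss fitted relative to 0.5% DMSO.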
# [2] = read-out: Cyclin Dependent Kinase Inhibitor 1A (CDKN1A), CDKN1A (gene 1026); assay: LTEA_HepaRG_CDKN1A: Life Technologies and Expression Analysis (LTEA) Assay for Cyclin Dependent Kinase Inhibitor 1A (CDKN1A) using HepaRG (AID 2283450); details: mRNA level, 48 h; actives raise or lower the signal
# Summary of the method: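 Differentiated human HepaRG cells, pre-cultured 48 h, were exposed in duplicate for 48 h in serum-free induction medium to eight half-log concentrations up to 100 uM (0.5% DMSO). CDKN1A mRNA was measured by qRT-PCR, normalized to ACTB/GAPDH/POLR2A, bidirectionally fitted versus DMSO.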
# [3] = read-out: Cyclin D1 (CCND1), CCND1 (gene 595); assay: LTEA_HepaRG_CCND1: Life Technologies and Expression Analysis (LTEA) Assay for Cyclin D1 (CCND1) using HepaRG (AID 2283451); details: mRNA level, 48 h; actives raise or lower the signal;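 on AC50: TaqMan qRT-PCR transcript level normalised to ACTB GAPDH and POLR2A housekeeping genes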
# Summary of the method: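 Differentiated human HepaRG cells in serum-free induction medium were exposed 48 h to eight half-log concentrations up to 100 uM in 0.5% DMSO; mRNA quantified by TaqMan qRT-PCR, normalized to ACTB, GAPDH, POLR2A, fitted bidirectionally versus DMSO.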
# [4] = read-out: catalase (CAT), CAT (gene 847); assay: LTEA_HepaRG_CAT: Life Technologies and Expression Analysis (LTEA) Assay for catalase (CAT) using HepaRG (AID 2283452); details: mRNA level, 48 h; actives raise or lower the signal;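 on AC50: TaqMan qRT-PCR signal normalized to ACTB GAPDH and POLR2A housekeeping genes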
# Summary of the method: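 Expression of CAT was quantified by TaqMan qRT-PCR with ACTB/GAPDH/POLR2A normalization after 48 h chemical exposure of HepaRG. Eight-point half-log series, top 100 uM, in 0.5% DMSO; gain or loss fitted against vehicle.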
# [5] = read-out: flavin-containing dimethylaniline monooxygenases 3 (FMO3), FMO3 (gene 2328); assay: LTEA_HepaRG_FMO3: Life Technologies and Expression Analysis (LTEA) Assay for flavin-containing dimethylaniline monooxygenases 3 (FMO3) using HepaRG (AID 2283453); details: mRNA level, 48 h; actives raise or lower the signal;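 on AC50: FMO3 transcript by TaqMan qRT-PCR normalized to ACTB GAPDH and POLR2A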
# Summary of the method: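 HepaRG, 48 h exposure, 8-pt half-log series from 100 uM, 0.5% DMSO vehicle, duplicates; FMO3 transcript by Fluidigm TaqMan qRT-PCR, housekeeping-normalized; gain/loss fit vs DMSO.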
# [6] = read-out: Cytochrome P450 (CYP1A1), CYP1A1 (gene 1543); assay: LTEA_HepaRG_CYP1A1: Life Technologies and Expression Analysis (LTEA) Assay for Cytochrome P450 (CYP1A1) using HepaRG (AID 2283454); details: mRNA level, 48 h; actives raise or lower the signal
# Summary of the method: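 Differentiated HepaRG cells in serum-free induction medium were exposed in duplicate for 48 h to eight half-log concentrations up to 100 uM in 0.5% DMSO. CYP1A1 mRNA was quantified by TaqMan qRT-PCR, normalized to ACTB, GAPDH and POLR2A.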
# [7] = read-out: CFLAR gene, CFLAR (gene 8837); assay: LTEA_HepaRG_CFLAR: Life Technologies and Expression Analysis (LTEA) Assay for CFLAR gene using HepaRG (AID 2283455); details: mRNA level, 48 h; actives raise or lower the signal
# Summary of the method: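 HepaRG, 48 h exposure, 8-pt conc-response (100 uM top, half-log), 0.5% DMSO vehicle, duplicates. CFLAR expression by qRT-PCR; ACTB/GAPDH/POLR2A normalization; gain or loss fit vs DMSO baseline.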
# [8] = read-out: Forkhead box O1 (FOXO1), FOXO1 (gene 2308); assay: LTEA_HepaRG_FOXO1: Life Technologies and Expression Analysis (LTEA) Assay for Forkhead box O1 (FOXO1) using HepaRG (AID 2283456); details: mRNA level, 48 h; actives raise or lower the signal
# Summary of the method: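 Readout is FOXO1 transcript level by multiplexed qRT-PCR against three housekeeping genes, curve-fitted in both directions relative to 0.5% DMSO vehicle. Human HepaRG cultures received chemicals for 48 h, up to 100 uM in half-log steps.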
# [9] = read-out: growth arrest and DNA damage 45 (GADD45A), GADD45A (gene 1647); assay: LTEA_HepaRG_GADD45A: Life Technologies and Expression Analysis (LTEA) Assay for growth arrest and DNA damage 45 (GADD45A) using HepaRG (AID 2283458); details: mRNA level, 48 h; actives raise or lower the signal
# Summary of the method: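 Differentiated HepaRG cells were exposed in duplicate for 48 h in serum-free induction medium to 8-point half-log concentrations up to 100 uM in 0.5% DMSO. GADD45A mRNA was measured by TaqMan qRT-PCR, normalized to ACTB, GAPDH and POLR2A, with bidirectional fitting versus DMSO.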
# [10] = CEETOX_H295R_TESTO: CeeTox H295R High-throughput Steroidogenesis Assay for Testosterone (TESTO) (AID 2283457); details: actives raise or lower the signal
# Procedure: CEETOX_H295R is a cell-based, multiplexed-readout assay that uses H295R, a human adrenal gland cell line, with measurements taken at 48 hours after chemical dosing in a 96-well plate.CEETOX_H295R_TESTO is one of 23 assay component(s) measured or calculated from the CEETOX_H295R assay. It is designed to make measurements of hormone induction, a form of inducible reporter, as detected with […] by HPLC-MS-MS technology.Data from the assay component CEETOX_H295R_TESTO was analyzed into 1 assay endpoint. This assay endpoint, CEETOX_H295R_TESTO, was analyzed with bidirectional fitting relative to DMSO as the negative control and baseline of activity. Using a type of inducible reporter, gain or loss-of-signal activity using HPLC-MS-MS was used to understand synthesis of Testosterone in H295R cell line at 48hr of chemical exposure. To generalize the intended target to other relatable targets, this assay endpoint is annotated to the steroid hormone intended target family, where the subfamily is androgens.
# Cell culture and media preparation procedures were conducted in accordance with OECD Test No. 456 guidelines, with minor modifications. H295R cells (ATCC CRL-2128) were expanded for 5 passages and frozen in batches in liquid nitrogen. Prior to the steroidogenesis assay, H295R cells were thawed and passed at least 4 times. The maximum passage was 10. Cells were maintained in a 1:1 mixture of DMEM/F12 supplemented with 5ml/L ITS+ Premix (BD Bioscience) and 12.5 ml/L Nu-Serum (BD Bioscience). After seeding cells into 96-well plates at 50-60% confluency, cells were allowed to adhere overnight. […] Test chemicals were incubated for 48 hours, then the medium was removed and split into 2 vials containing approximately 75uL each, and stored at -80 C prior to hormone analysis. For steroid quantification, media samples were shipped to OpAns, LLC (Durham, NC) on dry ice, and samples were thawed to room temperature prior to liquid-liquid extraction. Steroid hormones were extracted from media samples using methyl tertbutyl ether (MTBE). An extra derivatization with dansyl chloride was included for estrogen (estrone and estradiol) detection only. Steroid hormones were separated by HPLC, eluted using a reverse phase C18 gradient with electrospray positive ionization, followed by quantification by tandem mass spectrometry (MS/MS). Data were acquired on a MassHunter Workstation Acquisition version B03.01 (Agilent Technologies, Inc.) and processed using MassHunter Quantitative Analysis for QQQ. Accuracy was determined for each hormone analyte from 3 standards to determine upper and lower limits of quantification (ULOQ and LLOQ, respectively) using a 7-point standard curve. Precision and accuracy of the extraction and quantification methods were calculated as the percent relative standard deviation (%RSD) of the spiked standards and percent spiked standard recovered, respectively. […] Test medium was removed following chemical exposure, and cell viability was evaluated in the same wells by MTT. MTT procedures were as follows: after removal of test medium, 500 uL of 0.5 mg/ml of 3-[4,5-dimethylthiazol-2-y]2,5-diphenyltetrazoliumbromide solution was added to the cells. Following a 4-hour incubation at 37 C and 5% CO2 to allow formazan-crystal formation, the MTT solution was removed and blue formazan salt crystals were solubilized using 500uL anhydrous isopropanol with shaking for 20 minutes. Absorbance was read at 570 and 650nm using a Packard Fusion microplate reader. Background correction of absorbance units was used to determine percent change relative to controls. […] When a test chemical reduced cell viability to 20% - 70%, the test chemical was diluted 10-fold and re-evaluated, but if cell viability was <20%, then the test chemical was diluted 100-fold and re-evaluated. Test chemical dilutions were made until cell viability was >/=70%. MTT assays were also conducted for duplicates of all concentrations of chemicals tested in concentration-response studies. […]
SMILES,outcome [1],outcome [2],outcome [3],outcome [4],outcome [5],AC50 [6],outcome [7],outcome [8],outcome [9],AC50 [5],AC50 [3],AC50 [4],AC50 [7],AC50 [8],outcome [10],AC50 [9],AC50 [2],outcome [6]
Cn1c(=O)c2c(ncn2C)n(C)c1=O,inactive,inactive,inactive,inactive,inactive,50 µM (active),inactive,inactive,inactive,,,,,,,,,
CCCCCCCCCCCCCCCO,inactive,inactive,inactive,inactive,inactive,30.8 µM (active),inactive,inactive,inactive,,,,,,,,,
CC/C(=C\C(=N/O)C(N)=O)C(C)[N+](=O)[O-] (stereo unspecified),inactive,inactive,inactive,inactive,inactive,31.9 µM (active),inactive,inactive,inactive,,,,,,,,,
CCn1nc(Cc2ccccc2)cc1C1CCN(C[C@H]2C[C@H](N(C)[C@@H](C(=O)O)C(C)C)C[C@@H]2c2cccc(F)c2)CC1,inactive,inactive,inactive,inactive,,83.9 µM (active),inactive,inactive,inactive,50 µM (active),,,,,,,,
CCOc1cccc(-n2cc(C(=O)N3CCN(c4cc(C(=O)O)c5ccccc5c4)CC3)nc2-c2ccc(C)cc2)c1,inactive,inactive,,,,12.3 µM (active),,,,33.1 µM (active),82.4 µM (active),31.6 µM (active),84 µM (active),80.5 µM (active),inactive,13.4 µM (active),,
O=c1n(CC2CO2)c(=O)n(CC2CO2)c(=O)n1CC1CO1 (stereo unspecified),inactive,,inactive,inactive,inactive,,inactive,inactive,inactive,,,,,,,,58.7 µM (active),inactive
CCCCC(CC)COC(=O)CCCCCCCCC(=O)OCC(CC)CCCC (stereo unspecified),inactive,inactive,inactive,inactive,inactive,,inactive,inactive,inactive,,,,,,,,,inactive
Nc1nc2ncc(CNc3ccc(C(=O)N[C@@H](CCC(=O)O)C(=O)O)cc3)nc2c(=O)[nH]1,inactive,inactive,inactive,inactive,inactive,78.5 µM (active),inactive,inactive,inactive,,,,,,,,,
Cn1cnc([N+](=O)[O-])c1Sc1ncnc2nc[nH]c12,inactive,,inactive,,,34.8 µM (active),inactive,,inactive,17.5 µM (active),,1.69 µM (active),,5.19 µM (active),,,4.48 µM (active),
CC1(C)C(=O)N(Br)C(=O)N1Br,inactive,inactive,inactive,inactive,inactive,36.8 µM (active),inactive,inactive,inactive,,,,,,,,,
CC(=O)OCCC(C)C,inactive,inactive,inactive,inactive,inactive,73.2 µM (active),inactive,inactive,inactive,,,,,,,,,
O=C(O)CCN(C1(C(=O)NO)CCCC1)S(=O)(=O)c1ccc(Oc2ccc(F)cc2)cc1,inactive,inactive,inactive,inactive,inactive,67.5 µM (active),inactive,inactive,inactive,,,,,,,,,
CCCN(C1CCN(C(=O)C2CCNCC2)CC1)[C@@H]1CCc2ccc(OC)cc2C1,inactive,inactive,,,,,,,inactive,57.5 µM (active),50 µM (active),50.1 µM (active),50 µM (active),50 µM (active),,,,inactive
CCOC(=O)COc1ccc2c(c1)CC(NCC(O)c1cccc(Cl)c1)CC2 (stereo unspecified),inactive,inactive,inactive,inactive,inactive,,inactive,inactive,inactive,,,,,,,,,inactive
COCCOCCOCCOC,inactive,inactive,inactive,inactive,inactive,,inactive,inactive,inactive,,,,,,,,,inactive
